Compounds with a hit are over-represented: about 3.7% of the library has one in this group of screens.
PLK1 PBD inh: PLK1 (human) polo-box domain binding inhibition; Potency, µM, without a hit: max response, negative = inhibition, usual class: inhibitors; Plk1 PBD binding of FITC phosphopeptide, fluorescence polarization; hit rate 2.8% among 360,000; AID 720504; note: potency is the fitted concentration of half-maximal effect; series mostly up to about 57 µM; % is set by controls: 0 for no effect and ±100 for the full control effect; nearly all actives have a fitted effect of over 65% in size
WRN helicase inh: WRN helicase (human) inhibition; Q14191; WRN helicase unwinding, fluorescent forked duplex, kinetic; Potency, µM (series often up to 114 µM), without a hit: at the top dose activity change, negative = inhibition, usual class: inhibitors; hit rate 0.46% among 360,000; AID 651768; note: potency is the fitted concentration of half-maximal effect; % is set by controls: 0 for no effect and ±100 for the full control effect; nearly all actives have a fitted effect of over 55% in size
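Fluorescence dequenching readout, ex 525 nm/em 598 nm, kinetic mode: forked duplex DNA (100 nM final) with adjacent fluorophore and quencher unwound by WRN (20 nM final) with 2 mM ATP. Compound preincubation 15 min, room temperature.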
PI5P4Ka inh: PI5P4K alpha (human) kinase inhibition; P48426; PI5P4Kalpha enzyme, ADP-Glo luminescence, 60 min; active compounds read low; max response, %; hit rate 1.2% among 330,000; AID 652105; active = max response of -50% or lower; inconclusive = between -30% and -50%; inactive = -30% or higher; note: value at the top dose of about 77 µM; % is set by controls: 0 for no effect and ±100 for the full control effect
Target sequence (P48426 whole entry, looked up): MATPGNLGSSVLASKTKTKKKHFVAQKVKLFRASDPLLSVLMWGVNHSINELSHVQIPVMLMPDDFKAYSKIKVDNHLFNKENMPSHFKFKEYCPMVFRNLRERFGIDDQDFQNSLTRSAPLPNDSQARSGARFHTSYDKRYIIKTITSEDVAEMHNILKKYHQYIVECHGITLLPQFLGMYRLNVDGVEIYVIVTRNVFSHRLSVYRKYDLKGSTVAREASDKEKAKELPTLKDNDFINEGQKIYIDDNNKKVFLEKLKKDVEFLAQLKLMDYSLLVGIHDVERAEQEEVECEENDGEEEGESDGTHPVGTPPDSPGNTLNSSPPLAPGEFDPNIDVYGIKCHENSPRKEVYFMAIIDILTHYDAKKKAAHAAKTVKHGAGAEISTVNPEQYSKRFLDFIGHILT
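Reactions run in 0.038 M HEPES pH 7.4, 0.28 mM EGTA, 0.1% CHAPS and 5% DMSO, with PI5P4Kalpha, substrate, compound and 5 microM ATP final, one hour at room temperature. Readout is ADP-Glo luminescence.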
FEN1 inhibitor: inhibitors of human flap endonuclease 1; P39748; Recombinant FEN1 flap cleavage, fluorescence, 15 min; Potency, µM (highest dose often 114 µM), for inactives: at the top dose activity change, negative = inhibition, most hits filed as inhibitors; hit rate 0.35% among 390,000; note: potency is the fitted concentration of half-maximal effect; % is set by controls: 0 for no effect and ±100 for the full control effect; nearly all actives have a fitted effect of over 65% in size
Target sequence (P39748 whole entry, looked up): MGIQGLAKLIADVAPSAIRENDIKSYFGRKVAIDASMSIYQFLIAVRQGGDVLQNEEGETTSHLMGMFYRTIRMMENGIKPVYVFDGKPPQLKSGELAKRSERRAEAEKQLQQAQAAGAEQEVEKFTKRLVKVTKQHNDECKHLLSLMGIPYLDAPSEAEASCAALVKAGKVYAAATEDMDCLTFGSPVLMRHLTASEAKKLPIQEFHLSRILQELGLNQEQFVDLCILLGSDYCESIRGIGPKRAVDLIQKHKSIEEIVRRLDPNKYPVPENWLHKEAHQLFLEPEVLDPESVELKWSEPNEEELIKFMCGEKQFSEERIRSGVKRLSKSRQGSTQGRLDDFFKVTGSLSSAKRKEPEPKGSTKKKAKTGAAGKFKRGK
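Compounds are tested as a concentration series against 10 nM FEN1; after a 15 min room-temperature preincubation, 50 nM substrate starts cleavage, with plate reads at 0 and 15 min. Normalized responses are fitted by a Hill equation.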
TCR act: T cell receptor activation. primary human leukocytes, anti-CD3, IL-2 HTRF, 48 h. AID 504894. Potency, µM (highest dose often 9.22 µM), for inactives: at the highest dose activation of IL-2 secretion, usual class: activators. 330,000 tested, under 10 active; note: % of control where 0% means no effect
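Readout: HTRF IL-2, Eu-cryptate/d2 antibody pair, 320nm excitation, 665nm emission. Stimulus: a-CD3 beads, no co-stimulation. Cells: primary human leukocytes. Exposure: 48 hr with compound.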
VDR inh: inhibitors of human vitamin D receptor; Potency, µM, for the others: max response, negative = inhibition, most hits filed as inhibitors; VDR-SRC2-3 peptide fluorescence polarization, 2 h; P11473; hit rate 0.93% among 400,000; note: potency is the fitted concentration of half-maximal effect; % is set by controls: 0 for no effect and ±100 for the full control effect
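The screen uses fluorescence polarization to detect compounds that interfere with recruitment of the SRC2-3 coactivator peptide to VDR; plates are read after 2 h at room temperature.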
* = called active by the depositor; ? = inconclusive; . = not tested or not shown; ! = not active in a repeat; [ ] = remark or other dose. Unless noted, calls come from the whole dose curve; as a rule, active = well fitted curve in the direction sought with a large enough effect; inconclusive = small, poorly fitted or top-dose-only effect, or another doubt; inactive = no such curve, though single readings can be large; an effect the other way counts as inactive or inconclusive.

SMILES	PLK1 PBD inh	WRN helicase inh	PI5P4Ka inh	FEN1 inhibitor	TCR act	VDR inh
CSc1cc(-c2ccccc2)n(Cc2ccc(Cl)cc2Cl)c(=O)c1C#N	3.36µM*	1.9%	-28.9	2.6%	1.1%	-25.8%
CCC(C)c1ccccc1OCCn1c(CCNC(=O)C2CCCCC2)nc2ccccc21 (centres undefined)	.	.	.	-27.6%	.	-10.9%
O=C1C[C@H]2C=CCc3cccc(c32)CN1Cc1cccc(F)c1	.	.	.	-17.0%	.	.
Cc1nn(-c2ccccc2)c(N)c1Sc1ccc([N+](=O)[O-])cc1	11.9µM*	-27.3%	-16.5	-21.0%	-0.7%[46.1 µM]	?
O=C(/C=C/c1ccc[nH]1)c1ccccc1	29.9µM*	-20.8%	-22.2	-0.3%	29.8%	79.4µM*
COc1ccc(-n2c(C)cc(/C=C/c3nc(O)c([N+](=O)[O-])c(=O)[nH]3)c2C)cc1	-19.8%	-15.7%[57.1 µM]	-51.7*	?	0.8%	7.7%
Cn1c(=O)n(C)c2cc(N3CCOCC3)c(NS(=O)(=O)c3ccc(Br)cc3)cc21	.	.	.	-6.4%	.	-15.1%
CCOC(=O)c1c(C)[nH]c(C)c1S(=O)(=O)N(C)CC(=O)Nc1cc(Cl)ccc1OC	.	.	.	5.6%	.	1.2%
O=C(O)CSc1nnc(COc2cccc3cccnc23)n1-c1ccc(Cl)cc1	-8.1%	0.3%	0.9	5.9%	-4.7%	-25.4%
CCCCCCCCCCCCCCCC[n+]1ccc(/C=N/O)cc1	-0.8%	1.4%	-59.8*	4.8%	1.8%[46.1 µM]	5.4%
CCC(=O)OC1(C)C(=O)C=C2C=C(CCCC(=O)OC)OC=C2C1=O (centres undefined)	?	-15.6%[11.6 µM]	?	?	-1.3%	?
Cc1cc(O)c(C(=O)/C=C/c2cccc([N+](=O)[O-])c2)c(=O)o1	?	-27.2%	-85.9*	-8.5%	-2.7%	-16.8%
COc1cccc(OCCNCc2ccccc2)c1	16.8µM*	-16.4%	-20.5	4.1%	5.5%	?
O=C(O)c1ccc2c(c1)N(Cc1ccccc1)C(=O)c1ccccc1S2=O (centres undefined)	26.7µM*	5.5%	-20.6	11.0%	0.0%	-28.5%
Cc1ccc([C@@H]2CC=C(C(=O)O)[C@H](c3ccc(Cl)cc3)N2S(=O)(=O)c2ccccc2C)cc1	21.2µM*	-13.2%	0.3	1.0%	-1.1%	-14.3%
Cc1cc(O)c(C(c2ccccc2)N2CCC(C)CC2)c(=O)n1Cc1ccco1 (centres undefined)	.	.	.	-0.9%	.	7.7%
COc1ccccc1C(=O)O/N=C(\N)c1ccccn1	-9.1%	5.2%	-1.2	2.5%	-0.2%	-3.2%
O=C(O)c1ccc(NC(=O)C2(c3ccccc3)CCOCC2)cc1	1.2%	3.3%	0.8	-4.3%	4.3%	-3.8%
CC(C)C(Cl)=NOC(=O)Nc1ccc(F)cc1	13.4µM*	?	7.1	4.5%	-11.0%	?
Cc1cc(C(=O)O)ccc1-n1c(C)cc(/C=C2\SC(=O)NC2=O)c1C	-8.8%	-6.1%[11.6 µM]	-57.6*	11.7%	-2.5%	-18.7%
COC(=O)[C@@H]1CCCN1S(=O)(=O)Cc1ccccc1	.	.	.	-2.8%	.	.
CCn1c(=O)cc(OCC(=O)NC(C)c2ccc3c(c2)OCCO3)c2ccccc21 (centres undefined)	26.7µM*	-0.5%	-7.2	-12.1%	.	-24.4%
CCCSC1=N/C(=C\c2ccc([N+](=O)[O-])o2)C(=O)S1	7.52µM*	22.4µM*	-70.1*	35.5µM*	6.5%	79.4µM*
O=C(CCN1C(=O)C2C3CC(C(Br)C3Br)C2C1=O)OCC(=O)c1ccccc1 (centres undefined)	26.7µM*	-1.3%	-7.3	-6.1%	4.5%[46.1 µM]	?
CNc1cccc(-c2cccc(O)c2)n1	-11.2%	3.5%	-6.0	.	.	.
SMILES	PLK1 PBD inh	WRN helicase inh	PI5P4Ka inh	FEN1 inhibitor	TCR act	VDR inh
Oc1ccc(C(=S)N2CCCCCC2)cc1	?	-3.8%	-9.3	-5.1%	-0.5%	6.7%
Nc1nc(=S)ss1	23.8µM*	-31.2%	-16.7	-27.2%	0.7%	?
Cc1ccc(CNC(=O)c2cnn(-c3cccc(C)c3)c2C2CCN(C(=O)OC(C)(C)C)CC2)cc1	.	.	.	-17.7%	.	6.1%
O=C(NCc1ccccc1)C1CCCN(S(=O)(=O)c2cccc3nonc23)C1 (centres undefined)	1.5%	5.2%	-14.4	8.5%	1.0%[46.1 µM]	4.2%
COC(=O)c1ccccc1NC(=O)COc1ccccc1C(=O)Nc1ccccc1	.	.	.	7.1%	.	.
O=C(COC(=O)c1ccccc1OCc1cccc(Br)c1)Nc1ccc(Br)cc1	.	.	.	-17.4%	.	.
Cc1ccccc1/C=N/Nc1ccnc2cc(Cl)ccc12	-1.0%	-17.2%	-74.5*	-14.8%	-1.7%[46.1 µM]	15.3%
CCCn1c(=O)c(C(=O)NCc2ccccc2)c(O)c2ccccc21	11.9µM*	-35.4%	-5.0	6.8%	5.1%	?
Nc1nc(CN2CCOCC2)cs1	23.8µM*	6.6%	0.0	3.3%	.	?
O=C1Nc2ccccc2C1=Nc1cccc(Cl)c1	-10.2%	-4.8%	0.4	2.6%	2.1%	-15.6%
Cc1c(C(=O)N(C)C)sc2c1c(=O)n(-c1ccc(Cl)c(Cl)c1)c(=O)n2CC(=O)Nc1cccc(C(F)(F)F)c1	.	.	.	-2.7%	.	13.8%
COc1ccc(-c2nc3ccccc3s2)cc1NC(=O)c1cccc([N+](=O)[O-])c1C	.	.	.	15.5%	.	-6.3%
COc1ccccc1C(=O)NNC(=O)C(=O)Nc1ccc(C)c(Cl)c1	29.9µM*	-18.4%	-1.7	13.1%	0.3%	-22.1%
Cc1cccc(S(=O)(=O)c2cn(Cc3ccccc3)c3cc(N4CCC(C)CC4)c(F)cc3c2=O)c1	.	.	.	-15.8%	.	-8.6%
O=C(c1ccc2c(c1)N(Cc1ccc(F)cc1)C(=O)c1ccccc1S2=O)N1CCC(Cc2ccccc2)CC1 (centres undefined)	.	.	.	9.6%	.	-1.8%
Cc1ccc(Sc2c(C)nn(C(C)(C)C)c2OC(=O)CC(C)C)cc1	.	.	.	-1.2%	.	-5.7%
Clc1ccc(Cn2c(/C=C/c3ccco3)nc3ccccc32)cc1	-8.7%	-32.6%	-78.5*	-16.7%	-5.5%[46.1 µM]	-29.2%
N#Cc1c(NC(=O)c2cnn3cccnc23)sc2c1CCCC2	23.8µM*	-9.8%	-10.7	-17.4%	-1.5%	3.5%
Cc1c2ccccc2nc2c(F)c(NCCO)c(F)c(F)c12	6.7µM*	?	?	?	-1.5%[46.1 µM]	?
CC(=O)NCCNc1ncnc2ccc(-c3ccoc3)cc12	.	.	.	.	.	39.8µM*
CC(=O)Nc1c(C)nn(-c2ccccc2)c1N1CCC(C(=O)NCc2ccc(Cl)cc2)CC1	.	.	.	5.0%	.	-1.4%
Cc1cc2c(cc1C)N[C@]1(C[C@H]3CCCC(=O)N4CC[C@@H](C1)[C@@H]34)C(=NCc1ccccc1)N2	.	.	.	-3.3%	.	.
Cc1sc(NC(=O)C2CCCCC2C(=O)O)c(C(N)=O)c1-c1ccccc1 (centres undefined)	?	2.0%	-17.9	2.0%	-5.6%	-20.0%
O=C(Nc1nnc(-c2ccc3c(c2)CCCC3)o1)c1ccc(Cl)cc1Cl	21.2µM*	-10.3%	-26.3	-5.1%	11.3%	-6.6%
COc1cc(-c2nc(-c3ccccc3)c(-c3ccc(Br)cc3)[nH]2)cc(OC)c1O	.	.	.	7.8%	.	12.6%
COc1ccc(OC)c(/C=C/c2[nH]c(=O)[nH]c(=O)c2[N+](=O)[O-])c1	-3.2%	-6.5%	-76.6*	-5.5%	.	?

Screening results (PubChem BioAssay)
